FMDV inh: foot and mouth disease virus antiviral activity. Potency, µM (highest dose often 57.9 µM), for inactives: at the highest dose activity change, negative = inhibition, most hits filed as inhibitors. FMDV antiviral cell-based qHTS. 1.2% of 410,000 active; calls by dose curve; tested in HEK293T cells; also: read-out not given here; potency is read from the fitted curve at half-maximal effect; nearly all actives have a fitted effect of over 45% in size
HCMV inh: inhibitors of human cytomegalovirus | HFF cells, HCMV-luciferase reporter, 72 h; stronger effect = lower value | activity change, negative = inhibition, % at 57.5 µM | 4.5% of 410,000 active | AID 1259415; in the data active = activity change below about -60%; inconclusive = no clear call, values can overlap the other calls; inactive = above about -39%
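Screen run at 2 compound doses on HFFs infected with reporter HCMV, MOI 1 PFU/cell. Luciferase activity from cell lysates at 72 h post infection gave inhibition relative to buffer-only and Salinomycin wells.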
HCV inhibitor: blocks hepatitis C virus; Huh7.5.1 HCVcc-Cre infection, luciferase reporter, 44 h; Potency, µM (titrated, usually from 41.8 µM), inactives show top-dose activity change, negative = inhibition, actives largely listed as inhibitors; 3.4% of 340,000 active; active = well fitted inhibition curve with a large enough effect; inconclusive = small, poorly fitted or top-dose-only effect, or another doubt; inactive = no such curve, though single readings can be large or run the other way; also: potency is read from the fitted curve at half-maximal effect
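Infectious HCV cell culture screen: compound-treated cells (1,000/well, pre-plated 4 h) are infected with HCVcc-Cre at roughly 0.5 moi and grown 44 h. Infection is quantified by luciferase signal after 15 min substrate incubation at room temperature.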
MARV entry inh: blocks Marburg virus binding to or entry into cells. AID 540276. 1.8% of 300,000 active. Marburg virus pseudotyped entry inhibition, cell reporter. Potency, µM (titrated, usually from 37.8 µM), inactives show at the highest dose activity change, negative = inhibition, most hits filed as inhibitors; calls by dose curve; tested in HEK293 cells; also: potency is read from the fitted curve at half-maximal effect
Lassa entry inh: inhibitors of Lassa virus binding or cell entry | Potency, µM (top dose mostly 37.9 µM), for inactives: at the highest dose activity change, negative = inhibition, most hits filed as inhibitors | 1.2% of 300,000 active | AID 540256 | Lassa virus pseudotype entry inhibition, cell reporter; calls by dose curve; tested in HEK293 cells; also: potency is read from the fitted curve at half-maximal effect; nearly all actives have a fitted effect of over 50% in size
* marks the source's active call; other numbers are inactive results; u = inconclusive; x = no result given; [ ] = remark or other dose. Compounds with a hit are over-represented: about 7.9% of the library has one in this group of screens. % is scaled to controls: 0 for no effect and ±100 for the full control effect.

SMILES	FMDV inh	HCMV inh	HCV inhibitor	MARV entry inh	Lassa entry inh
O=S(Cc1ccccc1)CC(O)(c1ccc(Cl)cc1)c1ccc(Cl)cc1 (stereo not drawn)	8%	-92*	-15%	u	-22%
COc1ccccc1CCNC(=O)CCCn1nc(C)c2c(C)n(-c3ccc(C)cc3)nc2c1=O	u	u	-18%	x	x
O=C(Nc1cccc(F)c1)N(Cc1ccc(Cl)cc1)CC(O)C(F)(F)F (stereo not drawn)	-29%	u	11µM*	u	u
O=C(O)/C=C/c1cnn(-c2ccccc2)c1	-67%	3	13%	u	2.8µM*
CC(=O)C1=C(OC(=O)C(C)C)c2ccccc2S(=O)(=O)N1Cc1ccccc1	-9%	0	x	-23%[46.1 µM]	0%[46.1 µM]
CCCc1nc2ccc(Cl)cn2c1Cc1ccsc1	3%	9	x	x	x
COc1ccc(-n2c(C)cc(C(=O)CCl)c2C)cc1	28µM*	-90*	u	x	x
CCn1c(=O)c(CCC(=O)NCCN2CCOCC2)c(C)c2c(C)nn(-c3cccc(C)c3)c21	-15%	u	-24%	x	x
CCOC(=O)C1(Cc2cccc(OC)c2)CCN(C/C=C/c2ccc(OC)cc2)CC1	14µM*	u	8.9µM*	u	u
CCOC(=O)/C=C/[C@H](CC(C)C)NC(=O)C(F)(F)F	x	-19	x	x	x
CCOc1ccc(OCC)c(NC(=O)Cn2ncc3c4ccccc4n(Cc4ccccc4)c3c2=O)c1	-4%	-12	x	-26%[46.1 µM]	-2%[46.1 µM]
CC1(c2cccc(Br)c2)NC(=O)N(CC(=O)N2CCc3ccccc32)C1=O (stereo not drawn)	-22%	11	10µM*	u	-19%
O=[N+]([O-])c1ccc(N(CCO)CCO)c2c1no[n+]2[O-]	u	-99*	x	x	x
CN1CCN(c2ccc(NC(=O)c3ccc(-c4ccc(Br)cc4)o3)cc2)CC1	-18%	-33	10µM*	u	u
CC(=O)C1=C(C)N(Cc2ccccc2)C(=O)N[C@H]1CCc1ccccc1	u	-93*	u	u	12µM*
COc1ccccc1Cc1nc2ccccc2nc1SCC(=O)NCc1ccccc1Cl	7%	11	x	x	2%[46.1 µM]
O=S(=O)(c1ccc(-c2csc(-c3cccnc3)n2)cc1)N1CCCC1	-4%	u	-27%	1%	24%
O=C(NC(=S)Nc1nc(-c2cccc([N+](=O)[O-])c2)cs1)c1cc(Cl)ccc1Cl	u	2	u	u	u
Cc1cccc(NC(=O)C(c2ccccc2)N2Cc3ccccc3C2=O)c1C (stereo not drawn)	16%	-74*	x	x	-1%[46.1 µM]
CCOC(=O)c1csc(NC(=O)c2ccc(S(=O)(=O)N(C)C)cc2)n1	x	-63*	-14%	-3%	-16%
COc1ccc(S(=O)(=O)N2CCN(C(=O)CCNC(=O)c3ccccc3Cl)CC2)cc1	-14%	-98*	-9%	u	17%
C[C@@H]1CN(Cc2ccc3c(c2)CN(Cc2coc4ccccc4c2=O)CCO3)C[C@H](C)O1	0%	x	x	x	x
COC(=O)c1cn(-c2ccccc2)nc1-c1ccc(OC)cc1	16%	-32	13µM*	x	x
COc1ccc(S(=O)(=O)c2snnc2C)cc1	-10%	u	8%	x	x
CCCCCOc1ccc2oc(=O)c3c(c2c1)CCCN3C(=O)CN1CCCC(C(=O)OCC)C1 (stereo not drawn)	u	-10	u	u	9.2µM*
SMILES	FMDV inh	HCMV inh	HCV inhibitor	MARV entry inh	Lassa entry inh
COC(=O)c1c(NC(=O)c2ccc(C)o2)sc2c1CCCCC2	-6%	52	11µM*	5%	u
O=C(NC1CCCCC1)C(c1cccnc1)N(C(=O)CCl)c1ccc(F)cc1 (stereo not drawn)	u	-99*	1.1µM*	u	u
O=C(CN1CCN(S(=O)(=O)c2cc(C(F)(F)F)ccc2Cl)CC1)N1CCc2ccccc2C1	u	-28	11µM*	x	x
COc1cc(COCC(O)CN2CCN(CCN3C(=O)c4cccc5cccc(c45)C3=O)CC2)cc(OC)c1OC (stereo not drawn)	u	-76*	3.5µM*	u	-10%
COc1ccc(/C=N/NC(=O)c2[nH]c3ccc(Br)cc3c2-c2ccccc2)c(C(=O)O)c1OC	-16%	-63*	11%	-24%[46.1 µM]	-27%
CC1C(=O)N(Cc2cn(CCC3OCCCO3)nn2)CCS(=O)(=O)N1Cc1ccc(-c2ccc(Cl)c(Cl)c2)cc1 (stereo not drawn)	u	-92*	x	x	x
Cc1ccc(-c2cc(C(F)F)nc(S(C)(=O)=O)n2)cc1	32µM*	-7	u	u	u
CC1O[C@@H](OC2CC[C@@]3(C=O)C4CC[C@]5(C)C(C6=CC(=O)OC6)CC[C@@]5(O)C4CC[C@]3(O)C2)C(O)C(O)C1O (stereo partly drawn)	0%	x	x	x	x
O=C(NCCc1ccc(Cl)cc1)c1cnccn1	11%	-28	9%	u	21%[46.1 µM]
COc1ccc(-c2nc3ccccc3s2)cc1O	-58%	u	u	7.1µM*	7.1µM*
CCNC(=O)/C(C#N)=C/c1c(N2CCCCCC2)nc2c(C)cccn2c1=O	-2%	u	u	u	8.9µM*
COc1cc2ccc(=O)oc2cc1O	u	0	13%	x	x
CCOc1ccc(-n2c(=O)c3c(C)c(C(=O)N(C)C)sc3n(CC(=O)Nc3c(C)cc(C)cc3C)c2=O)cc1	-14%	18	x	x	16%[46.1 µM]
Cc1ccc(NC(=S)N(CCN(C)C)Cc2cc3cc(C)cc(C)c3[nH]c2=O)cc1	-15%	-18	u	-14%	15%
N#CCCn1c(=O)c(-c2ccc(Cl)cc2)nc2cnc(N3CCNCC3)nc21	-4%	x	x	x	x
Cn1nnnc1SCc1ccc([N+](=O)[O-])cc1	-2%	-10	14%	3%	9%
CCN(CC)C(=O)[C@H]1CC(CC(=O)NCC23CC4CC(CC(C4)C2)C3)C(=O)N2CCc3c([nH]c4ccc(OC)cc34)[C@]12C (stereo partly drawn)	-38%	u	u	-2%	x
O=C(NN=Cc1cc([N+](=O)[O-])ccc1O)c1cccc2ccccc12	-4%	0	u	10µM*	7.1µM*
Cc1ccc(-n2[nH]c(C)c(/C=N/NC(=O)c3ccc(O)cc3O)c2=O)cc1	18%	x	u	x	x
O=C(Cc1ccsc1-c1ccccc1)NO	-18%	-32	10µM*	-29%	-22%
COc1ccc(C(=O)Nc2ccc(OCc3cc(=O)n4ccccc4n3)cc2)cc1	-4%	11	x	x	2%[46.1 µM]
CS(=O)(=O)c1oc(-c2ccc(F)cc2)nc1S(=O)(=O)c1ccc(Cl)cc1	25µM*	-96*	x	-15%[46.1 µM]	u
O=C1NC[C@H](Cc2ccccc2)N(C[C@@H]2CCCN2C[C@H](Cc2ccc(O)cc2)N2C[C@H](Cc3ccc(O)cc3)N(CCc3ccccc3)C(=O)C2=O)C1=O	-3%	-16	x	x	x
c1cc2c(cc1C1CCCCC1)c1c3n2CCN[C@H]3CCC1	-15%	x	x	x	x

Source: PubChem BioAssay
